Results taken from article PMC7826789 (International Journal of Molecular Sciences, 2021).

What was measured:
Settings in all cases: Compound Concentration (nM):1000
BIKE = test system: T1, BIKE
T1 construct: gene BMP2K

BLK = test system: BLK
BMPR1A = test system: BMPR1A
BMPR1B = test system: BMPR1B
BMPR2 = test system: BMPR2
BMX = test system: BMX
BRAF(V600E) = test system: BRAF(V600E)
BRAF = test system: BRAF
BRK = test system: T2, BRK
T2 construct: gene PTK6

BRSK1 = test system: BRSK1
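Note: KINOMEscan scanMAX binding as percent activity remaining versus control; lower means stronger binding.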

SMILES	Percent Control (BIKE) [%]	Percent Control (BLK) [%]	Percent Control (BMPR1A) [%]	Percent Control (BMPR1B) [%]	Percent Control (BMPR2) [%]	Percent Control (BMX) [%]	Percent Control (BRAF(V600E)) [%]	Percent Control (BRAF) [%]	Percent Control (BRK) [%]	Percent Control (BRSK1) [%]
CCS(=O)(=O)c1ccc(OC)c(Nc2ncc(-c3cccc(F)c3)o2)c1 [GW621970X]	100	16	95	64	100	100	73	91	100	100
Cl.O=C(O[C@H]1CN[C@H](C#Cc2cc3ncnc(Nc4ccc5c(cnn5Cc5ccccc5)c4)c3s2)C1)N1CCOCC1 [GSK200398A]	100	100	96	90	99	98	99	91	78	100
COc1ccc2cc(-c3c(-c4ccncc4)nc(-c4ccc(S(C)(=O)=O)cc4C)n3C)ccc2c1 [SB-633825]	100	52	79	63	91	54	86	97	44	100
COc1cccc(-c2c[nH]c3c(N/N=C/c4ccncc4)ncnc23)c1 [GW814408X]	38	19	31	0.1	99	100	26	29	100	100
Cl.O=S1CCN(Cc2ccc(-c3ccc4ncnc(Nc5ccc(OCc6ccccc6)c(F)c5)c4c3)o2)CC1 [GW576924A]	100	100	100	100	100	100	65	79	100	100
COc1ccc2c(-c3ccnc(Nc4cccc(OC(F)(F)F)c4)n3)cnn2n1 [GW810372X]	58	100	100	100	100	90	92	100	100	100
COC(=O)Nc1nc2ccc(Oc3ccc(NC(=O)Nc4cc(C(F)(F)F)ccc4F)cc3)cc2s1.Cl [GW693917A]	75	61	89	80	99	100	17	30	96	100
COc1ccccc1-c1cc(/C=C2\C(=O)Nc3ncc(Br)cc32)cc(Br)c1O [GW442130X]	100	63	86	85	97	100	68	78	100	98
CC1=C(C(=O)Nc2ccc3[nH]ncc3c2)C(c2ccc(Cl)c(Cl)c2)CC(=O)N1 (stereo not shown) [GSK299115A]	100	91	100	67	69	75	82	100	70	92
COc1cc2ncnc(Nc3ccc4c(cnn4Cc4ccccc4)c3)c2cc1OC.Cl [GW282449A]	100	23	92	91	100	100	100	100	75	100
Cl.O=C(Nc1ccc(Oc2ccc3[nH]c(NC(=O)c4ccco4)nc3c2)cc1)Nc1cc(C(F)(F)F)ccc1F [GW683134A]	100	70	73	100	98	87	13	32	100	100
O=C1Nc2ccc(C(=O)c3ccco3)cc2C1=Cc1cc(Cl)c(O)c(Cl)c1 [GW406108X]	59	100	100	35	0	81	1.2	4.4	100	100
C[C@@H](Oc1cc(-n2cnc3ccc(OC4CCN(C)CC4)cc32)sc1C(N)=O)c1ccccc1Cl [GSK579289A]	19	94	72	67	78	98	82	95	77	64
CCS(=O)(=O)c1ccc(OC)c(Nc2ncc(-c3cccc(OC)c3)o2)c1 [GW580509X]	100	21	100	45	100	100	78	86	100	100
COc1cc(/C=N/Nc2ncnc3[nH]ncc23)ccc1O [GW578748X]	53	32	100	22	9.6	89	26	35	80	100
CC(C)COC(=O)c1ccc2c(c1)/C(=C/Nc1ccc(S(N)(=O)=O)cc1)C(=O)N2 [GW416981X]	27	100	100	96	30	100	97	100	100	100
CC1=C(C(=O)Nc2ccc3[nH]ncc3c2)C(c2ccc3ccccc3c2)CC(=O)N1 (stereo not shown) [GSK270822A]	100	35	100	43	75	78	80	100	80	100
O=C(Nc1n[nH]c2nc(-c3ccc(O)cc3)c(Br)cc12)C1CC1 [SB-725317]	63	92	98	69	100	100	5.3	17	100	46
CCc1ccc(Oc2nccc(-c3c(-c4ccc(F)cc4)ncn3C3CCNCC3)n2)cc1 [SB-242719]	100	82	87	88	82	100	100	100	94	94
COc1ccc(COc2ccc(Cc3cnc(N)nc3N)cc2OC)cc1 [GW632580X]	94	78	100	92	94	100	91	100	100	100
COc1ccc2[nH]c3c4[nH]c5ccc(OC)cc5c4c4c(c3c2c1)C(=O)NC4=O [GW296115X]	76	71	100	56	93	99	89	86	81	10
C/C(Nc1ccc(S(N)(=O)=O)cc1)=C1/C(=O)Nc2ccccc21 [GW335962X]	100	100	99	97	84	86	86	100	95	91
NS(=O)(=O)c1ccc(N/N=C2\C(=O)Nc3ccc(Cl)cc32)cc1 [GW280670X]	100	100	100	100	100	100	92	100	100	100
NS(=O)(=O)c1ccc(N/N=C2\C(=O)Nc3ccc(C(=O)NCCc4c[nH]cn4)cc32)cc1 [GW300660X]	100	100	100	95	87	100	86	100	100	100
CN1CCN(C(=O)c2ccc(NC(=O)Nc3ccc(N(C)c4ccnc(Nc5ccc(CS(C)(=O)=O)cc5)n4)cc3)cc2)CC1.Cl [GW830263A]	2.4	87	32	1.1	56	59	85	89	95	100
Cc1cc(O)cc(C)c1/C=C/c1cncc(C(N)=O)c1 [GW435821X]	100	59	64	4.4	100	100	12	23	58	94
COc1cc(C)c(N(C)C(=O)CN(C)C)cc1Nc1nc(Nc2cccc(F)c2C(N)=O)c2cc[nH]c2n1 [GSK2219385]	77	100	93	95	91	92	82	72	100	100
NS(=O)(=O)c1ccc(N/N=C2\C(=O)Nc3ccc(C(=O)NCc4ccncc4)cc32)cc1 [GW300657X]	60	99	100	78	68	100	87	97	100	100
